In PubChem BioAssay (EPA / NIEHS):
Values joined by “and” are separate entries in the source; they are usually repeats but may differ in a detail not shown here. Equal entries are not always repeated. Active and inactive are the calls of the source. How the source made its calls: active means hit-call score of the fitted dose curve at least 0.9, where 1 is the maximum; inactive means score below 0.9.

read-out: Urokinase-type plasminogen activator receptor (uPAR), PLAUR (gene 5329); test: BSK_BE3C_uPAR: BioMAP Diversity Plus: BE3C Assay for Urokinase-type plasminogen activator receptor (uPAR) Biomarker Activity (AID 2283039); details: primary human bronchial epithelial cells; actives raise or lower the signal;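 on outcome: cells exposed to compound for one day before measurement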
Procedure: BSK_BE3C is a cell-based, multiplexed-readout assay that uses bronchial epithelial cell, a human lung primary cell, with measurements taken at 24 hours after chemical dosing in a 96-well plate.BSK_BE3CAR is an assay component measured in the BSK_BE3C assay. It measures uPAR antibody related to regulation of gene expression using ELISA technology.Data from the assay component BSK_BE3CAR was analyzed into 1 assay endpoint. This assay endpoint, BSK_BE3CAR, was analyzed with bidirectional fitting relative to DMSO as the negative control and baseline of activity. Using a type of binding reporter, gain or loss-of-signal activity can be used to understand changes in the signaling as they relate to the gene PLAUR. Furthermore, this assay endpoint can be referred to as a primary readout, because this assay has produced multiple assay endpoints where this one serves a signaling function. To generalize the intended target to other relatable targets, this assay endpoint is annotated to the cytokine intended target family, where the subfamily is plasmogen activator.
The levels of cell surface (or secreted, indicated by the prefix "s") biomarker endpoints were measured by ELISA. Overt cytotoxicity to cells in confluent adherent cultures (all systems other than the BT system) was assessed by measuring total protein levels using sulforhodamine B (SRB) staining in parallel cultures at the time of biomarker measurements, indicated as SRB endpoints. For proliferation assays for adherent cell types, individual cell types are cultured at sub-confluence and relative cell numbers quantified by SRB staining at time points optimized for each system (48 h: 3C and CASM3C systems; 72 h: BT and HDF3CGF systems; 96 h: SAg system). SRB was performed by staining cells with 0.1% SRB after fixation with 10% TCA and reading wells at 560 nm.Viability and proliferation of PBMC (T cells) was quantified by Alamar Blue reduction for the SAg and BT systems. For PBMC viability (referred to as PBMC Cytotoxicity within the assay endpoint names), cells were plated (75,000/well in a 96-well plate) and then chemical samples added for 1 h before addition of activators, SEB and TSST-1 (20 ng/mL final concentration each). Cells were incubated for 90 h. Then, Alamar Blue (20 uL/well) (Invitrogen, Cat DAL1100) was added for 6 h, and the plates were read with a fluorescence microplate reader at 546/580 nm (excitation/emission). For PBMC proliferation, cells were plated and activated as above but incubated for only 16 h prior to addition of Alamar Blue. Plates were read after 6 h.

Question: With `Sc1nc2ccccc2s1` as the compound, how does the outcome read?
Answer: inactive

Question: `Cc1cccnc1` was tested. Which outcome did it give?
Answer: inactive

Question: How did the outcome turn out when `CCCCCCCCCCCCCCCCCC[N+](C)(C)C` was run?
Answer: inactive

Question: With `CC[N+](CC)(CC(=O)Nc1c(C)cccc1C)Cc1ccccc1` as the compound, how does the outcome read?
Answer: inactive

Question: Which outcome does the source give for `CN(C)CCC(c1ccc(Cl)cc1)c1ccccn1` (configuration not stated) here?
Answer: inactive

Question: How did the outcome turn out when `CCCCCCCCCCC1CO1` (configuration not stated) was run?
Answer: inactive

Question: Which outcome does the source give for `COc1ccc(C(=O)c2ccccc2O)c(O)c1` here?
Answer: inactive

Question: With `Oc1cccc2ccccc12` as the compound, how does the outcome read?
Answer: inactive

Question: For `O=C(C(=O)c1ccccc1)c1ccccc1`, which outcome is on record?
Answer: inactive

Question: For `O=[N+]([O-])c1cc(S(=O)(=O)Nc2ccccc2)ccc1Nc1ccccc1`, which AC50 is on record?
Answer: 32.4 µM (active) and 31.6 µM (active)

Question: `CC(C)CC(=O)CC(C)CC(C)C` (configuration not stated) was tested. Which AC50 did it give?
Answer: 34.9 µM (active)

Question: For `CC[N+](CC)(CC(=O)Nc1c(C)cccc1C)Cc1ccccc1` (tested in a mixture with another compound), which outcome is on record?
Answer: inactive

Question: Which AC50 does the source give for `OC(C(F)(F)F)(C(F)(F)F)C(O)(C(F)(F)F)C(F)(F)F` here?
Answer: 14.4 µM (active) and 13.8 µM (active)

Question: Which outcome does the source give for `COC(=O)/C=C\C(=O)OC` here?
Answer: inactive

Question: `COc1cc(CNC(=O)CCCC/C=C/C(C)C)ccc1O` was tested. Which outcome did it give?
Answer: inactive

Question: With `Cc1c(C(N)=O)cc([N+](=O)[O-])cc1[N+](=O)[O-]` as the compound, how does the outcome read?
Answer: inactive

Question: For `CCCCCCC(O)CCCCCCCCCCC(=O)OC` (configuration not stated), which outcome is on record?
Answer: inactive

Question: For `CCCCCCCCCC/C=C/C1CC(=O)OC1=O` (configuration not stated), which outcome is on record?
Answer: inactive

Question: How did the outcome turn out when `CCCCC(CC)COC(=O)C=Cc1ccc(OC)cc1` (configuration not stated) was run?
Answer: inactive

Question: With `COc1ccccc1Oc1c(NS(=O)(=O)c2ccc(C(C)(C)C)cc2)nc(-c2ncccn2)nc1OCCO` as the compound, how does the outcome read?
Answer: inactive

Question: For `C1CN(CCOCCN2CCOCC2)CCO1`, which outcome is on record?
Answer: inactive

Question: For `Cc1cc(-n2nc3ccc(Cl)cc3n2)c(O)c(C(C)(C)C)c1`, which outcome is on record?
Answer: inactive

Question: With `CCC(C)=NO` as the compound, how does the outcome read?
Answer: inactive

Question: How did the outcome turn out when `CN(C)c1ccc(C(c2ccccc2)c2ccc(N(C)C)cc2)cc1` was run?
Answer: inactive

Question: `CN(C)Cc1cc(C(C)(C)C)c(O)c(C(C)(C)C)c1` was tested. Which outcome did it give?
Answer: inactive

Question: `CCC[Si](OC(C)=O)(OC(C)=O)OC(C)=O` was tested. Which outcome did it give?
Answer: inactive

Question: With `CC(C)C1OCCN1CCOC(=O)NCCCCCCNC(=O)OCCN1CCOC1C(C)C` (configuration not stated) as the compound, how does the outcome read?
Answer: inactive
